Screens (PubChem BioAssay)
Sampled rows, rich in hits. Any-hit rate of the full collection: about 21%.
Cycloheximide cs – Cycloheximide Counterscreen for Small Molecule Inhibitors of Shiga Toxin; max response, %; cell reporter, cycloheximide protein synthesis inhibition counterscreen; 12% of 300,000 active; in the data active = max response mostly above about 13%, no sharp cut-off; inactive = mostly below about 14%; note: read at 38.3 µM for the half of the compounds with a filed dose; 0% is about no effect
Pf growth 96h – Primary qHTS for delayed death inhibitors of the malarial parasite plastid, 96 hour incubation; 6.9% of 320,000 active; Potency, µM (series often up to 28.7 µM), for the others: at the top dose activity change, negative = inhibition, hits mostly inhibitors; AID 504834, 2011; P. falciparum luciferase reporter growth, 96 h; note: potency is the fitted concentration of half-maximal effect; % is set by controls: 0 for no effect and ±100 for the full control effect
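Parasite growth measured via integrated firefly luciferase reporter in P. falciparum. Infected erythrocytes at 2% hematocrit, 0.05% parasitemia final were treated 96 hours at 37 C under 5% CO2, and luminescence was read.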
Shiga toxin inh – A qHTS for Small Molecule Inhibitors of Shiga Toxin | Vero cells, Shiga toxin protein synthesis inhibition reporter | 9.2% of 290,000 active | inhibition, % at 38.7 µM | AID 2315, 2010; in the data active = inhibition mostly above about 28%, no sharp cut-off; inactive = mostly below about 43%; note: 0% is about no effect
NS1 function inh – qHTS Assay for Inhibitors of Influenza NS1 Protein Function. 0.4% of 270,000 active. Potency, µM (doses to about 46.1 µM), inactives show top-dose activity, positive = more growth. AID 2326, 2010; calls by dose curve; note: potency is the fitted concentration of half-maximal effect; actives are rising curves; nearly all actives have a fitted effect of over 50% in size
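Read-out: OD600 growth recovery of NS1-expressing budding yeast. Cells grown overnight at 30C in -URA glucose medium, washed, resuspended and diluted 1:100 in 2% galactose assay medium, pH 6.0. Same strain lacking NS1 served as positive control.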
Pf growth 48h – Primary qHTS for delayed death inhibitors of the malarial parasite plastid, 48 hour incubation. P. falciparum luciferase growth in erythrocytes, 48 h. Potency, µM (top dose mostly 28.7 µM), without a hit: top-dose activity change, negative = inhibition, hits mostly inhibitors. 5.9% of 310,000 active. AID 504832, 2011; note: potency is the fitted concentration of half-maximal effect; % is set by controls: 0 for no effect and ±100 for the full control effect
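Compounds are pin-transferred into medium, infected erythrocytes (2% hematocrit, 0.1% parasitemia final) are added, and plates sit one parasite generation at 37 C in 5% CO2. Detection reagent is then added and luminescence measured.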
* hit, by the source's call; i = inactive; u = inconclusive; x = no result shown; [ ] = another dose, or the depositor's remark. Unless noted, calls come from the whole dose curve; as a rule, active = well fitted inhibition curve with a large enough effect; inconclusive = small, poorly fitted or top-dose-only effect, or another doubt; inactive = no such curve, though single readings can be large or run the other way.

SMILES	Cycloheximide cs	Pf growth 96h	Shiga toxin inh	NS1 function inh	Pf growth 48h
O=C(c1c(F)cccc1F)N(C1CCCCC1)C1CCCCC1	-2	-15%	35	-38%	10µM*
COc1ccc(-c2csc(NC(=O)c3cc(C)oc3C)n2)cc1OC	15	u	17	22%	u
C[C@H]1CCCC(=O)CCC/C=C/c2c(O)cc(O)cc2C(=O)O1	-4	x	-11	x	x
Cc1ccc(/C(N)=N/OC(=O)c2ccc3c(c2)OCO3)cc1	74*	5.9µM*	98*	-45%	u
COc1cccc(C2c3[nH]c4ccccc4c3C[C@H]3C(=O)N(c4ccccc4C(=O)N4CCC(C(=O)O)CC4)C(=O)N23)c1 (some centres undefined)	2	u	-9	-14%	u
Cc1ccc(CN(Cc2cc3cc4c(cc3[nH]c2=O)OCCO4)Cc2nnnn2Cc2ccco2)cc1	11	u	6	17%	x
Cc1ccc2nc(CCl)[n+]([O-])c(-c3ccccc3)c2c1	2	u	-1	0%	14%
O=C(NCCO)c1nc2ccccc2s1	17	-28%	37*	0%	58%
Cc1ccc(-c2cc(C(=O)N3CCCCC3)c3ccccc3n2)cc1C	23*	15%	33	x	0%
CCOC(=O)c1cnc2ccc(OC)cc2c1NCCc1ccc(OC)c(OC)c1	-3	u	-14	0%	2.6µM*
COc1ccc(CC(=O)Nc2ccc(C(N)=O)cc2)cc1	0	34%	-7	u	-7%
COc1ccc2c(c1)NC(c1cc(Cl)cc(Cl)c1O)c1cccn1-2 (centres undefined)	-3	u	-2	3%	8%
Cc1oc(-c2ccccc2)nc1Cn1cccc1C1=NC(c2ccccc2)CO1 (centres undefined)	-2	5.2µM*	-3	-33%	u
COC(=O)C1=C(C)N(Cc2ccccc2)C(=NCc2ccccc2)N[C@H]1c1ccccc1	-1	1.7µM*	-3	11%	u
O=c1cc(N2CCN(Cc3ccccc3)CC2)[nH]c(=O)n1Cc1ccc(F)cc1	-4	3.7µM*	-9	1%	7%
COc1ccc(C(=O)NCC(=O)OCC(=O)N2CCc3ccccc32)cc1	2	30%	-7	x	-1%
Cc1cc(C(=O)NCCCn2ccnc2)sc1-c1ccccc1	-2	x	0	-6%	u
Cc1ccn2c(NC(=O)c3ccco3)c(-c3ccccc3)nc2c1	1	4.1µM*	-5	-6%	-5%
Cc1ccc(S(=O)(=O)N(CC(=O)N2CCN(c3ccccc3F)CC2)C2CCCCC2)cc1	1	10µM*	13	6%	x
O=C(Nc1ccc(N2CCN(C(=O)c3cccs3)CC2)cc1)c1ccc(Br)o1	x	u	x	x	12µM*
Cc1ccc(C(=O)c2nccn2C)cc1C	42*	60%	46	-3%	37%
O=C(NCCn1cc(SCC(=O)N2CCOCC2)c2ccccc21)c1ccccc1	19*	44%	37*	-18%	13%
O=C1C2C3CCC(C3)C2C(=O)N1Cc1ccco1 (centres undefined)	-1	89%	7	15%	13%
O=Cc1ccccc1-n1cccn1	31*	17%	-9	x	21%
Cc1ccc(CNC(=O)C2CCC(=O)N2Cc2ccc(C)cc2)cc1 (centres undefined)	-5	-17%	-18	4%	-3%[0.00184 µM]
SMILES	Cycloheximide cs	Pf growth 96h	Shiga toxin inh	NS1 function inh	Pf growth 48h
N#Cc1c2ccc([N+](=O)[O-])cc2[n+]([O-])n1-c1ccccc1	x	10µM*	x	x	12µM*
Cc1ccc(OCCN2C(=O)S/C(=C\c3ccc(C)o3)C2=O)cc1	1	u	-12	-1%	3%
CCn1c(SC)nnc1C1CCN(S(=O)(=O)c2ccc(OC)cc2)CC1	-3	-26%	-7	23%	4%
CCOC(=O)c1nn(-c2c(C)n(C)n(-c3ccccc3)c2=O)cc1O	-4	4%	-17	3%	13%
CCC[C@H](NC(=O)[C@H](Cc1ccc(O[S+](=O)([O-])O)cc1)NC(=O)OC(C)(C)C)C(=O)NCC(=O)N[C@@H](Cc1c[nH]c2ccccc12)C(=O)N[C@@H](CCC)C(=O)N[C@@H](CC(=O)OCCc1ccccc1)C(=O)O	-7	x	-10	x	x
Nc1ccc(S(=O)(=O)N2CCCC2)cc1Cl	2	8%	-15	0%	-9%
Cc1ccc(/C(N)=N/OC(=O)CCCc2ccccc2)cc1	57*	45%	43*	16%	27%
COCc1cc(=O)n2[nH]c(N)nc2n1	-2	u	3	-8%	10µM*
CC(C)=NOc1nc(N2CCOCC2)nc(N2CCOCC2)n1	1	0%	-7	2%	37%
O=C(Nc1nccs1)C1Cc2ccccc2CN1S(=O)(=O)c1ccc(F)cc1 (centres undefined)	48*	i	94*	-6%	291%
COc1ccc(-n2cc(CNCCc3cnc[nH]3)c(-c3cccc(F)c3)n2)cc1	41*	u	67	-71%	1.7µM*
CC(Sc1ccccc1)C(=O)N1CCN(S(=O)(=O)c2ccccc2C(F)(F)F)CC1 (centres undefined)	-1	-7%	0	4%	-4%
COc1ccc(N2CCN(C(c3cc(OC)ccc3OC)c3nnnn3Cc3ccco3)CC2)cc1 (centres undefined)	-2	u	-3	-9%	13µM*
O=C(Oc1c(Br)cc([N+](=O)[O-])cc1Br)c1cccnc1	12	6.6µM*	-13	-24%	-17%
Clc1ccc(CSc2nc3ccncc3[nH]2)cc1	51*	4.7µM*	51*	-76%	x
O=C(O)Cc1ccc(C(=O)CSc2ccccc2)s1	-2	58%	30	0%	33%
S=C(NCc1ccc(Cl)c(Cl)c1)NCc1ccco1	-3	u	-4	-57%	-9%
CC(C)COc1cccc(-c2cc(C(=O)N/N=C/c3ccncc3)c3ccccc3n2)c1	16	u	-5	10%	u
CCCCOc1ccc(C(=O)NCCCC(=O)N2CCCCC2)cc1	-2	-5%	13	-7%	u
O=C(NC1CCCCC1)N1CCC(c2nc(-c3ccc(S(=O)(=O)N4CCCC4)cc3)no2)CC1	-3	4%	-16	1%	u
Cc1cc(N/N=C/c2ccc(O)cc2)c2cccc(C)c2n1	5	9.3µM*	14	-3%	0.37µM*
Cc1cccc(N=C2NN=C(c3c(C)[nH]c4ccccc34)CS2)c1	6	1.5µM*	13	25%	2.6µM*
COc1ccc(OC)c(C(=O)c2coc3ccc(OC(C)=O)cc23)c1	25	71%	38*	-5%	38%
CCn1cc(C(=O)N2CCCC(C(=O)c3ccc4ccccc4c3)C2)cn1 (centres undefined)	10	-12%	-2	-33%	-26%
COc1ccc(C(=O)NCc2ccon2)cc1OC1CCN(C(C)C)CC1	-3	-28%	2	2%	24%
CC(=O)c1c(C)[nH]c(C(=O)CSc2nnc(-c3ccco3)n2Cc2ccccc2)c1C	0	0.059µM*	35	-7%	u
O=C(O)c1nn(-c2ccccc2)nc1-c1nn(-c2ccccc2)nc1C(=O)O	1	u	-21	1%	29%
